Results filed as inconclusive are left out. Calls of active or inactive are those of the source. Calls follow the shape of the dose curve; as a rule, active = well fitted cell-killing curve with a large enough effect; inconclusive = small, poorly fitted or top-dose-only effect, or effect the other way; inactive = no such curve, though single readings can be large or run the other way.
Experiment: Quantitative High-Throughput drug screen in 47 multiple myeloma cell lines against the NCATS MIPE library collection: XG6_PLB cell viability assay (AID 1919865); also: nearly all actives have a fitted effect of over 40% in size
Conditions: XG6 myeloma viability, CellTiter-Glo ATP luminescence, 48 h; series mostly up to 45.8 µM
Summary of the method: (§1)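 Myeloma cells (500/well) treated with MIPE 4.0 compounds for 48 h at 37 °C, 5% CO2. Viability read as ATP via CellTiter-Glo luminescence after 5 min at RT; DMSO-only wells = 100%, media-only = 0% viability.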
Potency is read from the fitted curve at half-maximal effect.

Row | SMILES | Potency
1 | CC(C)(C)NC(=O)Nc1cccc(Nc2ncc(F)c(NC(C)(C)CO)n2)c1 | 20.9 µM (active)
2 | CS(=O)c1ccc(-c2nc(-c3ccc(F)cc3)c(-c3ccncc3)[nH]2)cc1 (stereo unspecified) | 42.9 µM (active)
3 | CC(C)(C)Cn1c(N)nc2ccc(-c3[nH]c(C(C)(C)C)nc3-c3ccc(F)cc3)nc21 | 14.8 µM (active)
4 | COc1ccc(Cc2nccc3cc(OC)c(OC)cc23)cc1OC | 13.2 µM (active)
5 | COc1ccc2c(Oc3ccc(NC(=O)c4c(C)n(CC(C)(C)O)n(-c5ccccc5)c4=O)cc3F)ccnc2c1 | 20.9 µM (active)
6 | O=C1C[C@@H](c2ccc(O)cc2)Oc2cc(O)cc(O)c21 | inactive
7 | O=C(O)c1cc(O)c2c(c1)C(=O)c1cccc(O)c1C2=O | inactive
8 | CC[C@H]1OC(=O)[C@H](C)C(=O)[C@H](C)[C@@H](O[C@H]2O[C@H](C)C[C@H](N(C)C)[C@@H]2O)[C@](C)(OC)C[C@@H](C)C(=O)[C@H](C)[C@H]2N(CCCCn3cnc(-c4cccnc4)c3)C(=O)O[C@]12C | 4.69 µM (active)
9 | CC(C)C[C@H](CC(=O)O)C(=O)N[C@@H](Cc1c[nH]c2ccccc12)C(=O)N[C@@H](C)c1ccccc1 | inactive
10 | COc1ccc(C2CC(c3ccccc3)=NN2c2ccc(S(N)(=O)=O)cc2)cc1 (stereo unspecified) | 18.7 µM (active)
11 | COc1cccc2c1CCCC2CCCN1CCN(C2CCCCC2)CC1 (stereo unspecified) | 23.5 µM (active)
12 | CN[C@@H](C)C(=O)N[C@H]1CN(C(=O)CC(C)C)CC[C@H]2CC[C@@H](C(=O)NC(c3ccccc3)c3ccccc3)N2C1=O | 1.32 µM (active)
13 | C=C1C(=O)OC(CCCCCCCC)C1C(=O)O (stereo unspecified) | 20.9 µM (active)
14 | O=C(OCC#CCSc1nnc(-c2cccc3ccccc23)o1)c1cc2ccccc2s1 | inactive
15 | CON=C(C(=O)N[C@@H]1C(=O)N2C(C(=O)OCOC(=O)C(C)(C)C)=C(C=Cc3scnc3C)CS[C@H]12)c1csc(N)n1 | 26.4 µM (active)
16 | NC[C@@H]1O[C@@H](O[C@H]2[C@@H](O)[C@H](O[C@@H]3[C@@H](O)[C@@H](N)C[C@H](N)[C@H]3O[C@H]3O[C@H](CN)[C@@H](O)[C@@H](O)[C@H]3N)O[C@H]2CO)[C@H](N)[C@@H](O)[C@@H]1O | inactive
17 | O=C(Nc1cccc(Br)c1)c1cccc(S(=O)(=O)N2CCCCCC2)c1 | 14.8 µM (active)
18 | CN1CCN(CCOc2cc(OC3CCOCC3)c3c(Nc4c(Cl)ccc5c4OCO5)ncnc3c2)CC1 | 5.26 µM (active)
19 | Cc1c[nH]c(C=C2C(=O)Nc3ccccc32)c1CCC(=O)O | inactive
20 | O=C(NC1CCOCC1)c1ccc(-c2cc(-c3cn[nH]c3-c3ccccn3)ccn2)cc1 | inactive
21 | CCC(CC)[C@H](NC(C)=O)[C@@H]1[C@H](O)[C@@H](C(=O)O)C[C@@H]1N=C(N)N | inactive
22 | NC(=O)c1cccc(-c2cc(Nc3ccc(OC(F)(F)F)cc3)ncn2)c1 | 16.6 µM (active)
23 | CC1(C)Cc2c(sc(NC(=S)NC(=O)c3ccccc3)c2C(=O)O)CO1 | 14.8 µM (active)

Experiment: Quantitative High-Throughput drug screen in 47 multiple myeloma cell lines against the NCATS MIPE library collection: XG1_PLB cell viability assay (AID 1919866); also: nearly all actives have a fitted effect of over 35% in size
Conditions: CellTiter-Glo ATP, 48 h; series mostly up to 45.8 µM
Summary of the method: as §1

Row | SMILES | Potency
24 | Nc1ncnc2ccccc12 | 7.43 µM (active)
25 | CS(=O)c1ccc(-c2nc(-c3ccc(F)cc3)c(-c3ccncc3)[nH]2)cc1 (stereo unspecified) | 38.2 µM (active)
26 | COc1ccc(Cc2nccc3cc(OC)c(OC)cc23)cc1OC | 14.8 µM (active)
27 | COc1ccc2c(Oc3ccc(NC(=O)c4c(C)n(CC(C)(C)O)n(-c5ccccc5)c4=O)cc3F)ccnc2c1 | 14.8 µM (active)
28 | O=C1C[C@@H](c2ccc(O)cc2)Oc2cc(O)cc(O)c21 | inactive
29 | O=C(O)c1cc(O)c2c(c1)C(=O)c1cccc(O)c1C2=O | inactive
30 | O=C(O)CCC1CCC(c2cc(F)ccc2F)(S(=O)(=O)c2ccc(Cl)cc2)CC1 (stereo unspecified) | 9.35 µM (active)
31 | COc1ccc(Cc2ccc(NC(N)=O)cc2)cc1-c1cccc(Cl)c1 | inactive
32 | CC(C)C[C@H](CC(=O)O)C(=O)N[C@@H](Cc1c[nH]c2ccccc12)C(=O)N[C@@H](C)c1ccccc1 | inactive
33 | CN[C@@H](C)C(=O)N[C@H]1CN(C(=O)CC(C)C)CC[C@H]2CC[C@@H](C(=O)NC(c3ccccc3)c3ccccc3)N2C1=O | 13.2 µM (active)
34 | C=C1C(=O)OC(CCCCCCCC)C1C(=O)O (stereo unspecified) | 14.8 µM (active)
35 | CON=C(C(=O)N[C@@H]1C(=O)N2C(C(=O)OCOC(=O)C(C)(C)C)=C(C=Cc3scnc3C)CS[C@H]12)c1csc(N)n1 | 18.7 µM (active)
36 | O=C(Nc1cccc(Br)c1)c1cccc(S(=O)(=O)N2CCCCCC2)c1 | 16.6 µM (active)
37 | O=C1Nc2ccc(Cl)cc2C(C#CC2CC2)(C(F)(F)F)O1 (stereo unspecified) | 16.6 µM (active)
38 | CCC(CC)[C@H](NC(C)=O)[C@@H]1[C@H](O)[C@@H](C(=O)O)C[C@@H]1N=C(N)N | inactive
39 | CN(C)c1cc(NC(=O)CNC(C)(C)C)c(O)c2c1C[C@@H]1C[C@H]3[C@H](N(C)C)C(=O)C(C(N)=O)=C(O)[C@@]3(O)C(=O)C1=C2O | inactive
40 | CC(=O)OC1C(C)OC(Oc2c(-c3ccc(O)cc3)oc3cc(O)cc(O)c3c2=O)C(O)C1OC(C)=O (stereo unspecified) | inactive
41 | CC1(C)Cc2c(sc(NC(=S)NC(=O)c3ccccc3)c2C(=O)O)CO1 | inactive
